Data taken from PubChem BioAssay AID493168 (National Center for Advancing Translational Sciences (NCATS), 2011).
Results filed as inconclusive are left out. Active and inactive are the calls of the source. The call rests on the fitted dose curve; in most records, active means well fitted inhibition curve with a large enough effect; inconclusive means small, poorly fitted or top-dose-only effect, or effect the other way; inactive means flat fitted curve, though single readings scatter.

Target: Ubiquitin carboxyl-terminal hydrolase 2 (Homo sapiens) (UniProt O75604)
Sequence (O75604 whole entry, looked up): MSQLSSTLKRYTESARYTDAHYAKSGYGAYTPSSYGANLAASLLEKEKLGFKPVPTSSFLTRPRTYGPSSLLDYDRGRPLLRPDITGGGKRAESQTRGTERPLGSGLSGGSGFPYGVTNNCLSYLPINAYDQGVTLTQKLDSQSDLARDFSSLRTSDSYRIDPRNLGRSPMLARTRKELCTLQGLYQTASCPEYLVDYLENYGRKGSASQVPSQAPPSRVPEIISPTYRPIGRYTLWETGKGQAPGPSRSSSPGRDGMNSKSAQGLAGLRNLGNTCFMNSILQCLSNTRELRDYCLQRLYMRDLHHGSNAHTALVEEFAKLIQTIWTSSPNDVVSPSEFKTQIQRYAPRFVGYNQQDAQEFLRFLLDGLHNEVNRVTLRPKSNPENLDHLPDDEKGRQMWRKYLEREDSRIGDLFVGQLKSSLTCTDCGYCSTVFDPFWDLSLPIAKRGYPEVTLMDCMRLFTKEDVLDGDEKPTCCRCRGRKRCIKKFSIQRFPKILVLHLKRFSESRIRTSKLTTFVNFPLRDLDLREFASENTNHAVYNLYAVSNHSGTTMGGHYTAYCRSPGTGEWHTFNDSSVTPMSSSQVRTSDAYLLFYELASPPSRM
Experiment: Confirmation Assay for Inhibitors of Ubiquitin-specific Protease USP2a Using CHOP2 as the Reporter; further: nearly all actives have a fitted effect of over 55% in size;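 on activity change, negative = inhibition: plate controls were DMSO wells for no effect and full inhibition by NEM control for full effect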
Conditions: USP2 core, Ub-CHOP2 coupled reporter fluorescence; series mostly up to 38.3 µM; activity change, negative = inhibition: at the top concentration
Method in brief: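 USP2 core (10 nM final) was preincubated with compound for 30 min at RT in Tris-HCl pH 8.0, CaCl2, beta-mercaptoethanol, CHAPS. Ub-CHOP2 and reporter substrate (25 nM final each) were added, and fluorescence (Ex 485/Em 531 nm) was read after 60 min.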
Potency means the concentration at half of the fitted maximal effect.

SMILES | activity change, negative = inhibition | Potency
Cc1cc(N2CCC(C(=O)NC3CC3)CC2)nc(-c2ccccc2)n1 | 4.66% (inactive) | –
CCC1=[N+](CC(=O)c2ccc(Br)cc2)CCn2c(C)ccc21 | 3.43% (inactive) | –
O=c1[nH]c(=S)[nH]c2c1C(c1ccc(Br)cc1)c1c([nH]c(=S)[nH]c1=O)O2 | – | 9.27 µM (active)
CN(c1ccccc1)S(=O)(=O)c1ccc(Cl)c(C(=O)NCCc2c[nH]c3ccccc23)c1 | -0.219% (inactive) | –
COc1cc2c(C(=O)N3CCN(c4cccc(Cl)c4)CC3)cn(CC(C)C)c(=O)c2cc1OC | -2.06% (inactive) | –
CCOC(=O)C1=CN(Cc2cccc(F)c2)S(=O)(=O)NC1c1ccc(Br)cc1F (stereo not given) | -4.73% (inactive) | –
CCOc1cc(/C=C2\C(=O)N(c3nc(-c4ccc(Br)cc4)cs3)N=C2c2ccccc2)ccc1O | – | 4.65 µM (active)
O=C(O)c1cccc(-n2cccc2/C=C2/NC(=O)N(c3ccc(Cl)cc3)C2=O)c1 | – | 9.27 µM (active)
CC1(C)CC(=O)C2=C(C1)N(Cc1ccco1)C(=O)NC2(C(F)(F)F)C(F)(F)F | 5.78% (inactive) | –
O=C(NCCC1=CCCCC1)C1CCCN(S(=O)(=O)c2cnc[nH]2)C1 (stereo not given) | 4.26% (inactive) | –
Cc1ccc(C(=O)NCCNS(=O)(=O)c2ccccc2)cc1 | 3.38% (inactive) | –
CC1Cc2ccccc2N1C(=O)Cn1c(=O)oc2cc(S(=O)(=O)NC3CCCC3)ccc21 (stereo not given) | 1.18% (inactive) | –
CCN1C(=O)C(NC(C)=O)c2cc(OC)ccc21 (stereo not given) | 1.61% (inactive) | –
O=C(C[n+]1ccc(-c2cc(C(=O)Nc3cccc(C(F)(F)F)c3)c3ccccc3n2)cc1)c1cccc([N+](=O)[O-])c1 | -8.79% (inactive) | –
COCCn1c(CN(Cc2ccccc2)Cc2ccccc2)nc2c1c(=O)n(C)c(=O)n2C | 3.16% (inactive) | –
